Hit rate of the full screen: of about 320,000 compounds, about 480 (0.15%) were called active. Another 1% or so got no clear call; they are omitted. Cut-off read from the data, not from the text of the source: active = inhibition above about 26% (passing the limit was not always enough); inconclusive = no clear call, values can overlap the other calls. The list comes from a sample in which actives are over-represented; it also holds similar structures and randomly drawn compounds.
Each compound was assayed against Histone deacetylase 3 (Homo sapiens) (UniProt O15379) (assay: inhibition of human HDAC3 enzyme activity – biochemical, fluorescence, cell-free homogeneous, primary screen (AID 2718)). Conditions: recombinant HDAC3, fluorogenic peptide/trypsin coupled, at 8.3 µM, hits give high values.
Histone deacetylase 3 (Homo sapiens), sequence (O15379 whole entry, looked up): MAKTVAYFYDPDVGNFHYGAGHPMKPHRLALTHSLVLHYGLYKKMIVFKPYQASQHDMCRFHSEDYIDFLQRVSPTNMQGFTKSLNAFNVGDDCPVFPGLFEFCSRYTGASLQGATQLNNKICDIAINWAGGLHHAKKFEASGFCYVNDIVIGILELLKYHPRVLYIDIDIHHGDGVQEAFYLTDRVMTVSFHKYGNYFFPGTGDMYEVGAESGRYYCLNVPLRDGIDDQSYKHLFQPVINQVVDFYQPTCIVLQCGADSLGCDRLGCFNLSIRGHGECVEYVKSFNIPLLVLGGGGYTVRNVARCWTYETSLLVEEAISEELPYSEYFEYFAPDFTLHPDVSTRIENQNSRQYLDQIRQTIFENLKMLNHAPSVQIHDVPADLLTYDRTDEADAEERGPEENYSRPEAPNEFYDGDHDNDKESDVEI

| Structure (SMILES) | inhibition |
| --- | --- |
| COc1cc(NC(=O)COC(=O)c2cc(S(=O)(=O)N3CCOCC3)ccc2F)cc(OC)c1 | -6.13% (inactive) |
| C[C@H]1COC(=O)[C@H](CC(=O)OC(C)(C)C)C/C=C\C[C@@H](CC(=O)N[C@H](CO)Cc2ccccc2)C(=O)N1 | -4.05% (inactive) |
| CN(c1ccccc1)S(=O)(=O)c1cc(C(=O)N2CCN(c3ncccn3)CC2)ccc1Cl | 5.51% (inactive) |
| CN(C(=O)c1ccccc1)c1nccnc1C#N | 2.83% (inactive) |
| CN(C)C(=O)c1cccn(Cc2cccc(C(F)(F)F)c2)c1=O | 0.89% (inactive) |
| Cc1cccc(C)c1Nc1nnc(SCC(=O)NCCCN2CCCC2=O)s1 | 0.701% (inactive) |
| COCCNC(=O)CCCN1C(=O)c2ccccc2Sc2ncccc21 | 2.45% (inactive) |
| O=C(COC(=O)c1cccc(Cl)c1)NC(=O)NCc1ccccc1 | 1.01% (inactive) |
| CCOC(=O)C1Cn2c(nc3c(c2=O)C(C)(CC)Cc2ccccc2-3)S1 (centres undefined) | -2.26% (inactive) |
| C=CC[C@@H](CC(=O)NCCO)C(=O)N[C@H](C)COC(=O)[C@@H](CC=C)CC(=O)OC(C)(C)C | -0.677% (inactive) |
| COc1ccc2nc3n(c(=O)c2c1)-c1cc(C)ccc1C(=O)NC3Cc1ccc(O)cc1 (centres undefined) | 4.49% (inactive) |
| O=C1N[C@@H](c2ccccc2)COC(=O)[C@H](Cc2ccc(F)cc2)C/C=C\C[C@@H]1CC(=O)N(CCO)Cc1ccccc1 | 8.45% (inactive) |
| COCCCNC(=O)CC1C[C@H](C(=O)N2CCCCC2)[C@@]2(CCc3ccccc3)c3[nH]c4ccccc4c3CCN2C1=O (some centres undefined) | -3.31% (inactive) |
| Cc1ccc(S(=O)(=O)NCCNC(C)c2ccc(Br)cc2)cc1 (centres undefined) | 6.4% (inactive) |
| COc1cc(CNC2CCCC2)c(Br)cc1OCc1ccccc1 | 3.98% (inactive) |
| C=CC[C@@H](CC(=O)N[C@@H](CO)Cc1ccccc1)C(=O)NCCOC(=O)[C@@H](CC=C)CC(=O)OC(C)(C)C | 0.71% (inactive) |
| COc1cccc(N2CC(NS(=O)(=O)c3cccs3)CC2=O)c1 (centres undefined) | -2.66% (inactive) |
| COc1cc(OC)c(NC(=O)C2CCCN2C(=O)OCc2ccccc2)cc1Cl (centres undefined) | 2.9% (inactive) |
| O=C(COC(=O)c1ccc(Br)o1)NC12CC3CC(CC(C3)C1)C2 | -3.01% (inactive) |
| CCCCCCCCCCOC(=O)Cn1c(COc2cccc(OC)c2)[n+](C)c2ccccc21 | 17.1% (inactive) |
| COc1cc(OC)cc(C(=O)NCC(=O)OCC(=O)NC(C)CCc2ccccc2)c1 (centres undefined) | -5.18% (inactive) |
| CCCn1c(=O)c2c(C(F)(F)F)cc(-c3cccs3)nc2n(CCC)c1=O | 1.67% (inactive) |
| CC(=O)Nc1ccc(S(=O)(=O)NCCC(=O)N2CCN(c3ccccc3Cl)CC2)cc1 | -4.42% (inactive) |
| O=C1N(c2ccccc2)C(=Nc2ccccc2)SC12CC2 | 1.18% (inactive) |
| CC1=CCC2C(=O)N(c3cccc(C(=O)NC(C)c4ccccc4)c3)C(=O)C2C1 (centres undefined) | -6.38% (inactive) |

| Structure (SMILES) | inhibition |
| --- | --- |
| CCOC(=O)C1CCN(CCC(=O)Nc2cccc(C)c2)CC1 | 1.84% (inactive) |
| N=c1c2c3c(sc2ncn1N)CCCCC3 | -7.57% (inactive) |
| Cc1ccc(C)c(S(=O)(=O)N2CCN(c3ncnc4sccc34)CC2)c1 | 8.6% (inactive) |
| CSCCC(NC(=O)c1ccco1)C(=O)NCCc1ccc(F)cc1 (centres undefined) | -4.83% (inactive) |
| C=CCOc1ccc(/C=C2\SC(=S)N(CCC(=O)O)C2=O)cc1 | 6.13% (inactive) |
| Cc1ccc(NC(=O)Cc2nc(COC(=O)C(C)NS(=O)(=O)c3ccc(C)cc3)cs2)cc1 (centres undefined) | 1.23% (inactive) |
| O=C(Nc1ccccc1)O/N=C1/CCCc2occc21 | -0.26% (inactive) |
| C=CCC[C@H](Cc1ccc(F)cc1)C(=O)OC[C@@H](Cc1c[nH]c2ccccc12)NC(=O)[C@H](CC=C)CC(=O)N[C@H](CO)Cc1ccccc1 | 6.12% (inactive) |
| CCOC(=O)C1=C(CC)Nc2ccccc2N=C1N | 5.45% (inactive) |
| CCOC(=O)C1CCN(CC(=O)Nc2ccc(OC)c(S(=O)(=O)N3CCCCC3)c2)CC1 | 4.01% (inactive) |
| CCCC1CCC(=NNC(=S)NCCc2ccccc2)CC1 (centres undefined) | -4.85% (inactive) |
| CN1CCN(S(=O)(=O)c2cccc(C(=O)O)c2)CC1 | -5.01% (inactive) |
| COc1ccc(C(=O)n2nc(-c3ccc(Cl)cc3)nc2N)cc1OC | 13.1% (inactive) |
| c1ccc2c(CCN3CCNC[C@H]3Cc3cccc4ccccc34)cccc2c1 | 4.64% (inactive) |
| COc1ccc(S(=O)(=O)N(C)C[C@H]2Oc3c(NC(=O)Nc4ccc5c(c4)OCO5)cccc3C(=O)N([C@H](C)CO)C[C@@H]2C)cc1 | 0.282% (inactive) |
| Cc1nc(CC(=O)NNS(=O)(=O)c2ccc(F)c(Cl)c2)cs1 | -5.91% (inactive) |
| C=CCC[C@@H](Cc1ccc(F)cc1)C(=O)O[C@H](CNC(=O)[C@H](CC=C)CC(=O)N(CCO)Cc1ccccc1)c1ccccc1 | 48.4% (active) |
| CC1Sc2ccc(C(=O)NCc3ccccc3Cl)cc2NC1=O (centres undefined) | 3.12% (inactive) |
| CCCCCCCCCCOC(=O)Cn1c(COc2ccc(C)cc2)[n+](C)c2ccccc21 | 36.3% (active) |
| CC(C)CC1(C)NC(=O)N(CC(=O)Nc2ccc3c(c2)OCCO3)C1=O (centres undefined) | 0.72% (inactive) |
| CCOc1cc2c(cc1OCC)C(C(=O)O)C(c1ccc(OC)c(O)c1)N(C)C2=O (centres undefined) | -1.3% (inactive) |
| Fc1ccccc1-c1cc2cc3c(cc2cn1)OCO3 | 0.895% (inactive) |
| O=C(N=C1SC2CS(=O)(=O)CC2N1c1ccccc1)c1ccccc1 (centres undefined) | 3.67% (inactive) |
| COc1cc(NC(=O)CN2C(=O)NC(C)(c3ccc(OC(F)F)cc3)C2=O)cc(OC)c1OC (centres undefined) | 5.68% (inactive) |
